# A selection: hits, their analogues and other compounds. The true share with any hit is near 1.8%.
# RGS4 inhibitor: inhibitors of human regulator of G protein signaling 4; Transcreener GDP fluorescence polarization, RGS4-accelerated GTP hydrolysis; Potency, µM (highest dose often 114 µM), without a hit: at the highest dose activity change, negative = inhibition, most hits filed as inhibitors; 390,000 tested, 0.039% active; AID 504845; further: on the % scale 0 is the no-effect control and ±100 the full control effect; nearly all actives have a fitted effect of over 75% in size
# Target sequence (P49798 whole entry, looked up): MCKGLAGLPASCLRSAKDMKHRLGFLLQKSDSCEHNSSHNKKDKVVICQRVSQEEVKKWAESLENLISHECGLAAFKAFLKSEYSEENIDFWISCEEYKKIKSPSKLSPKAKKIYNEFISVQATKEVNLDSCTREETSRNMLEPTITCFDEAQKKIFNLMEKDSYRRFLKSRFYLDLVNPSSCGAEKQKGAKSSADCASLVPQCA
#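 MLSMR compounds (23 nl, pin-transferred) preincubated 10 min at room temperature with a 500nM (2x) first reagent, then RGS4 at 900nM (2x) plus Transcreener GDP mix added; fluorescence polarization (620/688 nm) read before and after 90 min at 30 °C.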
# KAT2A inh: GCN5L2 (KAT2A) acetyltransferase inhibition. 390,000 tested, 0.21% active. GCN5L2 HAT assay, ThioGlo1 CoA-SH fluorescence. Potency, µM (highest dose often 58.9 µM), for inactives: at the top dose activity change, negative = inhibition, hits mostly inhibitors; further: on the % scale 0 is the no-effect control and ±100 the full control effect
#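 Fluorescence readout, Ex340nm/Em540nm: ThioGlo1 (50uM final) reacts with free CoA thiol released as 20nM GCN5L2 acetylates H3(1-25) peptide (75uM) using acetyl-CoA (70uM). Compound and enzyme sat 15 min beforehand; 20 min room-temperature reaction.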
# GLP-1R agonist: agonists of human GLP-1 receptor | P43220 | HEK293 GLP-1R CRE-luciferase, luminescence, 4-6 h; cells express a hypersensitive GLP-1R form | Potency, µM (series often up to 45.6 µM), inactives show at the highest dose activation, hits mostly activators | 380,000 tested, 0.007% active | AID 624172; further: % of control where 0% means no effect
# GLP1R inv ag: inverse agonists of human GLP-1 receptor; P43220; HEK293 GLP-1R CRE-luciferase, luminescence, 24 h; GLP-1R form is constitutively active; Potency, µM (highest dose often 38.3 µM), for the others: at the highest dose activity change, negative = inhibition, usual class: inhibitors; 410,000 tested, 1.6% active; AID 624417; further: on the % scale 0 is the no-effect control and ±100 the full control effect; nearly all actives have a fitted effect of over 55% in size
#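 HEK293 cells stably co-expressing constitutively active GLP-1R and a cAMP-responsive luciferase reporter were seeded in DMEM with 10% Nu serum, given compounds after 12 h, and incubated 24 h at 37 deg C. Luminescence was then read.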
# HEK293 tox: cytotoxicity in counter-screen for GLP-1R inverse agonists | 410,000 tested, 0.13% active | Potency, µM (titrated, usually from 38.3 µM), without a hit: top-dose activity change, negative = inhibition, hits mostly inhibitors | HEK293 cAMP-luciferase reporter cells, luminescence, 24 h;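 further: loss of luciferase light is scored as toxicity; on the % scale 0 is the no-effect control and ±100 the full control effect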
#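 Compound-treated cells are incubated 24 hr at 37 deg C under 5% CO2 after a 12 hour attachment period, then luciferase detection reagent is added and luminescence is measured following 12 min at room temperature; lowered signal indicates toxicity.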
# PTHR1 agonist: agonists of human PTHR1 parathyroid hormone receptor; HEK293 GP2 PTHR1 cells, GloSensor cAMP luminescence, 1 h; Potency, µM (doses to about 115 µM), without a hit: at the top dose activation, usual class: activators; AID 743266; 410,000 tested, 0.075% active; further: nearly all actives have a fitted effect of over 55% in size
#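 HEK-293-derived GP2 cells expressing PTHR1 and a GloSensor cAMP reporter, 3,000/well, plated overnight, given luciferin plus IBMX (each 0.5 mM as added) for 1 h at 37 °C, then compound for 1 h at 37 °C. Luminescence was read after 15 min at room temperature.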
# Active calls of the source: *; i = inactive; u = inconclusive; x = no result shown; ! = not confirmed by another sample; [ ] = another dose, or the depositor's remark. The call rests on the fitted dose curve; in most records, active means well fitted curve in the direction sought with a large enough effect; inconclusive means small, poorly fitted or top-dose-only effect, or another doubt; inactive means no such curve, though single readings can be large; an effect the other way counts as inactive or inconclusive. Potency means the concentration at half of the fitted maximal effect.
SMILES,RGS4 inhibitor,KAT2A inh,GLP-1R agonist,GLP1R inv ag,HEK293 tox,PTHR1 agonist
COc1ccc(N(CC(=O)Nc2cc(Cl)ccc2OC)S(=O)(=O)c2c(C)noc2C)cc1,13.5%,-9.8%,9.8%,4.47µM*,-25.7%,-2.8%
CC(=O)c1c(C)[nH]c(C(=O)Nc2ccc(C)c(S(=O)(=O)Nc3ccc(C)cc3C)c2)c1C,23.2%[11.4 µM],-26.3%,-1.8%,2.51µM*,u,-35.0%
CCCCCCc1ccc(N2C[C@H](CCCCC)[C@@H](CC(=O)NCc3ccc(OC)cc3)C2=O)cc1,-16.7%,-10.7%,-4.1%,u,6.2%,i
COc1cc(CNCc2ccccc2Cl)ccc1OCC(=O)NC1CCCCC1,-8.8%,-1.1%,13.0%,10µM*,-26.0%,i
CN(C)c1oc(/C=C/c2cccs2)nc1S(=O)(=O)c1ccccc1,-34.0%,-1.3%,0.9%,12.9%,9.5%,-18.5%
O=[N+]([O-])c1ccc2c(c1)C(N1CCN(CCO)CC1)Cc1ccc(F)cc1S2 (stereo not given),x,x,13.1%,u,-11.6%,i
CC1CCC2(CC1)NC(=O)N(Cc1cccc(C(F)(F)F)c1)C2=O (stereo not given),-1.6%,0.5%,6.8%,2.24µM*,3.0%,-23.1%
COc1ccc(C(=O)c2coc(-c3ccccc3C(=O)O)c2C(=O)O)cc1,19.6%,-2.9%,-3.1%,15.9%,6.8%,-7.6%
O=C(NCc1ccc(F)cc1)c1cc(C2CCCN(S(=O)(=O)c3ccccc3)C2)on1 (stereo not given),x,x,4.8%,u,1.7%,-53.5%
CC(C)COc1ccc(C(=O)N(CC(=O)Nc2ccccc2C(F)(F)F)Cc2ccco2)cc1,-23.5%,-9.2%,10.8%,4.47µM*,u,i
C[C@]12C=CC(=O)N[C@@H]1CC[C@@H]1C2CC[C@]2(C)C(C(=O)Nc3cc(C(F)(F)F)ccc3C(F)(F)F)CC[C@@H]12 (stereo not given in full),x,12.1%,2.1%,x,x,x
COc1cc(Cl)c(CN2CCCC(CO)(Cc3cccc(Cl)c3)C2)cc1OC (stereo not given),16.5%,-6.7%,5.3%,8.91µM*,-14.4%,i
Cc1noc(C)c1-c1nc(NCc2cccnc2)c2ccccc2n1,x,-8.0%,x,x,x,x
O=C(Cc1coc2cc3c(cc12)CCC3)NC1CCCCCCC1,u,11.8%,-0.4%,u,-0.1%,-16.5%
OC(CNc1ccccc1)Cn1ccc2ccccc21 (stereo not given),-6.0%,-2.7%,2.9%,11.2µM*,0.3%,-17.8%
COc1ccc(C(C(=O)NC2CCCCC2)N(C(=O)CCl)c2ccc(OC)cc2)cc1 (stereo not given),-41.1%,-4.7%,-2.7%,u,-18.9%,-41.1%
[N-]=C=C1C(=O)NC(=O)C([n+]2ccc(-c3ccncc3)cc2)C1c1ccccc1C(F)(F)F (stereo not given),u,-3.2%,5.7%,6.9%,-3.0%,-1.0%
Cc1cc(C(=O)NNc2ccc(F)cc2)no1,1.1%,-5.3%,0.9%,5.01µM*,u,-52.7%
CCN(CC)S(=O)(=O)c1cccc(NC(=O)CNC2CCCCCC2)c1,17.4%,-1.6%,-7.2%,7.94µM*,-3.9%,i
CCN1C(=O)S/C(=C/c2cn(C)c3ccccc23)C1=O,-8.8%,-10.2%,1.0%,0.5%,5.5%,i
Cc1cc(C)n(CCCN2CCC(C(=O)Nc3cccc(-c4cccc(F)c4)c3)CC2)n1,-4.1%,-3.5%,-8.4%,7.08µM*,u,9.8%
CC(C)CNC(=O)c1ccccc1NC(=O)c1ccc(CSc2ccccc2)cc1,-11.9%,-13.6%,5.9%,u,0.4%,i
Cc1ccc(C)c(N2CCN(S(=O)(=O)c3cccc4cccnc34)CC2)c1,12.1%,-9.8%,14.6%,10µM*,4.0%,i
